Candida biofilm: clotrimazole potentiators killing Candida biofilms, primary screen, with clotrimazole, Alamar Blue; inhibition, % at 6 µM; C. albicans biofilm + clotrimazole; 85,000 tested, 0.14% active;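 active = inhibition above 20%; inactive = inhibition below 20%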;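 note: preformed 24 hr biofilms exposed to compound for 48 hr; 0% = biofilm without compound and 100% = blank killed by clotrimazole plus chlorhexidine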
ERa coact inh: ERα–SRC-1 coactivator interaction inhibitors, primary screen, biochemical, TR-FRET, ERα LBD, estradiol-bound | TR-FRET ER-alpha LBD / SRC-1 peptide | inhibition, % at 25.6 µM | 86,000 tested, 1.7% active; in the data active = inhibition above about 50%;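 note: 0% = receptor plus peptide control and 100% = peptide only without receptor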
ERa coact pot: enhancers of ERα–SRC-1 coactivator binding, primary screen, biochemical, TR-FRET, ERα LBD, low estradiol | 86,000 tested, 1.3% active | coactivator binding (% of control), % at 25.6 µM | Estrogen receptor (Homo sapiens), P03372 | TR-FRET ERalpha-LBD/SRC-Cy5 coactivator binding, 2 h; 100 = basal binding, no effect | AID 639, 2007; in the data active = activity above about 200%;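 note: binding measured in presence of low estradiol as agonist stimulus; 0% = peptide alone without receptor and 100% = receptor with peptide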
ERb SRC1 inh: inhibitors of ERβ-SRC1 coactivator interaction, primary screen, biochemical, TR-FRET, ERβ LBD, SRC-1 peptide | Estrogen receptor beta (Homo sapiens), Q92731 | TR-FRET ER-beta LBD / SRC1-Cy5 peptide binding; receptor agonist-loaded with 1 µM estradiol | inhibition, % at 25.6 µM | 86,000 tested, 1.3% active | AID 633, 2007;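 active = compounds whose percent inhibition of the receptor-coactivator binding signal exceeds about 50% in the single-dose screen, limit read from the data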;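 note: 0% = receptor plus peptide wells without compound and 100% = peptide-only wells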
Target sequence (Q92731 whole entry, looked up, the tested form may be a part): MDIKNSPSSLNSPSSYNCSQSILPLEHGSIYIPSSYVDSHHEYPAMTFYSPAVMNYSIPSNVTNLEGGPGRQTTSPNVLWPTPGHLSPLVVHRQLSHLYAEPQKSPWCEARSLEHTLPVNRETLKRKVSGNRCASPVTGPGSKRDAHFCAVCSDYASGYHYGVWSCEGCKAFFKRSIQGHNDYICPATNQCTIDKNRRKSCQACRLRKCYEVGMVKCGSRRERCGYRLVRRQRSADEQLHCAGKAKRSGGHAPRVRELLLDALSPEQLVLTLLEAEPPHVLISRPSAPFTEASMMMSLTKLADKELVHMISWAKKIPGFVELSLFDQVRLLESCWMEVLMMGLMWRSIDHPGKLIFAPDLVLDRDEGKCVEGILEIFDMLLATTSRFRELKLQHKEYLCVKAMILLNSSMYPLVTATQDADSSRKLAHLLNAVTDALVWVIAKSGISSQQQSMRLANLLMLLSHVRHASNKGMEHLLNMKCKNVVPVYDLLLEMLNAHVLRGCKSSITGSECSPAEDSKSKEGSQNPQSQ
Smad3 FoxH1 inh: Smad3/FoxH1 peptide binding inhibitors, primary screen, biochemical, TR-FRET; Mothers against decapentaplegic homolog 3 (Homo sapiens), P84022; 88,000 tested, 0.29% active; inhibition, % at 25 µM; TR-FRET Smad3/Dy647-FoxH1 peptide binding, europium anti-His;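 active = compounds that reduce the energy-transfer binding signal between the protein and its labelled peptide by more than half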;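 note: 0% = Smad3 plus labelled peptide maximal FRET and 100% = peptide-only background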
MT1-MMP txn act: MT1-MMP promoter reporter activation – cell-based, luciferase luminescence, primary screen; activation factor at 10 µM; 86,000 tested, 0.16% active; HT1080 MT1-MMP promoter luciferase reporter, overnight; hits give high values;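 active = activation factor of at least 2 for MT1-MMP transcription at 10 µM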
An asterisk follows results filed as active; nt = no result given; [ ] = another dose, or the depositor's remark. The list is not random: actives were taken first. Their share in the collection is about 3.8%.

SMILES	Candida biofilm	ERa coact inh	ERa coact pot	ERb SRC1 inh	Smad3 FoxH1 inh	MT1-MMP txn act
CCc1nnc(NC(=O)CSc2nnc(-c3ccc(S(=O)(=O)N4CCCC4)cc3)n2CC)s1	-3	16	87	54*[fluorescence artefact?]	-6	1.1
COc1ccc2nc(NC(=O)CCc3nc(-c4ccccc4F)no3)sc2c1	5	34	204*	48	-6	1.2
COc1ccc(OC)c(C(=O)CSc2nnc(-c3ccc(OC)c(OC)c3)o2)c1	5	-10	329*	27	-21	1
O=C(Cn1c(=O)n(Cc2ccccc2)c(=O)c2ccccc21)NCc1ccco1	nt	6	120	8	-4	1.2
CC(Sc1ncnc2ccccc12)C(=O)Nc1ccc2c(c1)OCO2 (configuration not stated)	7	-8	87	-1	-10	1.1
CCCCNC(=O)CC1SC(=NCC)N(CC)C1=O (configuration not stated)	1	5	116	-37	11	1.2
COc1ccc(/C=N/n2cnnc2SCCO)cc1OC	nt	nt	nt	nt	nt	1.1
CCCc1ccc(-c2ccc(F)c(N)c2)nc1	6	7	113	0	10	nt
NC1=NC2(CCC(c3ccccc3)CC2)n2c(nc3ccccc32)N1 (configuration not stated)	7	10	75	-14	18	1.1
NC(=O)c1c(NC(=O)c2cc3ccccc3o2)sc2c1CCC2	0	62*	197	53*	-16	nt
O=C1c2ccccc2C(=O)N1Cc1ccco1	4	-8	99	-1	2	1.2
CO/N=C/NC(=O)NOCc1ccc(Cl)cc1Cl	7	7	92	9	-10	nt
O=C1c2ccccc2C(=O)N1Cc1nn2c(-c3ccc(Cl)cc3)nnc2s1	4	46	383*[fluorescence artefact?]	26	20	1.3
C#CCOCCCC(=O)O	nt	nt	nt	nt	36	nt
Oc1ccccc1CNc1cnc2ccccc2c1	4	-40	93	19	-2	2.1*
COC(=O)c1cc2ccsc2n1CC(=O)N(C)c1ccccc1	1	8	92	4	-10	1
COC(=O)c1c(NC(=O)Cc2cccs2)sc2c1CCCC2	-2	90*[fluorescence artefact?]	57	74*	0	1.4
Oc1c(Cl)cc(CN(Cc2cc(Cl)c(O)c(Cl)c2)C2CCCCC2)cc1Cl	nt	nt	nt	nt	-3	nt
Cc1nnc(Sc2nc3c(c(=O)n(C)c(=O)n3C)n2Cc2ccccc2Cl)s1	-2	64*[fluorescence artefact?]	102	1	6	1
CCC(=O)Oc1ccc(C/C(=N\O)c2ccc(O)cc2O)o1	-1	70*[fluorescence artefact?]	13	78*[fluorescence artefact?]	8	1.2
C[Si](C)(c1ccc(C(=O)O)cc1)c1ccc(C(=O)O)cc1	nt	nt	nt	nt	9	nt
Cc1oc(-c2ccccc2)nc1C(=O)Nc1nccs1	1	52*[fluorescence artefact?]	91	37	2	1.6
Nc1nc2c(c(=O)[nH]1)CN(c1ccc(S(N)(=O)=O)cc1)CN2	nt	nt	nt	nt	24	nt
O=C(Nc1cnn(C23CC4CC(CC(C4)C2)C3)c1)c1cnn2c(C(F)(F)F)cc(-c3ccco3)nc12	2	81*	173	60*	3	1.1
Cc1ccc(C)c(OCC(=O)Nc2nonc2NC(=O)COc2cc(C)ccc2C)c1	8	63*[fluorescence artefact?]	64	22	-1	1.1
SMILES	Candida biofilm	ERa coact inh	ERa coact pot	ERb SRC1 inh	Smad3 FoxH1 inh	MT1-MMP txn act
CC(C)=CCNc1ncnc2c1c(C#N)cn2[C@H]1O[C@H](CO)[C@@H](O)[C@@H]1O	nt	nt	nt	nt	-8	nt
CCOC(=O)Cn1c(C)nc2c(C(=O)OCC)sc(C)c2c1=O	nt	nt	nt	nt	nt	1.1
Cc1cc(C(=O)O)c2ccccc2n1	1	1	107	0	7	1.2
COC(=O)c1[nH]c2cccc(OC)c2c1NC(=O)CN1CC2(C)CC1CC(C)(C)C2 (configuration not stated)	0	-2	109	5	67*[fluorescence artefact?]	1
Cc1nn(C)c(C)c1NC(=O)CSc1nc(Cc2ccccc2)nc2c1cnn2-c1ccccc1	2	82*[fluorescence artefact?]	141	56*[fluorescence artefact?]	2	1
C=CCN=C(NC#N)SCC(=O)c1cccc(OC)c1	7	-17	105	-15	4	2*
COc1ccc(-c2nsc(SCC(=O)Nc3cc(C)on3)n2)cc1	7	3	241*[fluorescence artefact?]	11	6	0.9
COc1ccc2nc(NC(=O)Cc3cccs3)sc2c1	-2	15	67	22	4	1.5
Cc1cc(C(=O)CSc2nc3ccccc3n2CCC#N)c(C)n1Cc1cccs1	9	7	273*	20	0	1.5
c1ccc(-c2nnn(CCN3CCCCC3)n2)cc1	nt	nt	nt	nt	-2	nt
O=C1c2ccc(-c3nc4ccccc4o3)cc2C(=O)N1Cc1cccnc1	5	-2	370*	-15	14	1.1
O=C1NC(=S)SC1=C1CCCC1	5	46	39	56*	-2	1
Cc1nn(CC(=O)Nc2ccc3c(c2)nc(CN2CCCC2)n3C)c(=O)c2ccccc12	-1	70*[fluorescence artefact?]	79	40	4	1
O=C(NCc1nc2ccccc2[nH]1)[C@H]1C[C@@H]1[C@H](NP(=O)(c1ccccc1)c1ccccc1)c1ccccc1	nt	nt	nt	nt	nt	1.2
CCC1(CC)NC(=O)N(CC(=O)Nc2sc3c(c2C(N)=O)CCC3)C1=O	7	84*	28	74*[fluorescence artefact?]	10	1
COc1ccc(OC)c(NC(=O)Cc2nn(C)c(=O)c3ccccc23)c1	4	-48	111	-23	4	1
Brc1cccc(-c2nnc(-c3ccccc3)o2)c1	0	12	108	3	-6	1.3
CCOC(=O)C1CCN(c2c(N(C)Cc3ccco3)c(=O)c2=O)CC1	22*	-5	99	-9	4	1.1
C[C@@]12CC[C@H]3c4ccc(O)cc4CC[C@@H]3[C@H]1C/C(=N\O)[C@H]2O	nt	nt	nt	nt	20	nt
CC(=O)[C@H]1CC[C@@H]2[C@]1(C)CC=C1[C@@]23C=C[C@@]2(C[C@H](O)CC[C@@]12C)[C@H](C(=O)O)[C@@H]3C(=O)O	nt	nt	nt	nt	36	nt
COc1ccc(NC(=O)CSc2nc3c(cc2C#N)CN(C)CC3)cc1	7	93*[fluorescence artefact?]	34	56*	4	1.1
Cc1ccc2cc(C#N)c(N3CCCN(S(=O)(=O)c4ccc(F)cc4)CC3)nc2c1	-7	44	349*[fluorescence artefact?]	51*[fluorescence artefact?]	12	1.3
Clc1cccc2sc(N3CCOCC3)nc12	6	-4	157	-6	4	2.1*
COc1ccc2cc(CN(CCCN3CCOCC3)Cc3nnnn3C3CCCC3)c(=O)[nH]c2c1	5	-10	261*[fluorescence artefact?]	-10	-8	1

Compound activity (PubChem BioAssay)
